Measured values as given in PubChem BioAssay AID588689 (Southern Research Specialized Biocontainment Screening …, 2011).
About 1,000 (0.29%) of roughly 340,000 compounds were called active. No stated cut-off is given here; in the data, inconclusive means inhibition above about 29% without an active follow-up result; inactive means below that. Not all results are given here. Potency and affinity values are given separately.

Biological target: Genome polyprotein (Dengue virus type 2 (strain 16681-PDK53)) (UniProt P29991)
Assay: Dengue-2 NS5 methyltransferase inhibitors, primary screen, biochemical, confirmation dose response (AID 588689)
Conditions: Dengue-2 NS5 methyltransferase capping enzyme assay, at 25 µM, stronger effect = higher value
[1] = measured here: pilot screen replicate inhibition

Sequence of Genome polyprotein (Dengue virus type 2 (strain 16681-PDK53)) (P29991 whole entry, looked up): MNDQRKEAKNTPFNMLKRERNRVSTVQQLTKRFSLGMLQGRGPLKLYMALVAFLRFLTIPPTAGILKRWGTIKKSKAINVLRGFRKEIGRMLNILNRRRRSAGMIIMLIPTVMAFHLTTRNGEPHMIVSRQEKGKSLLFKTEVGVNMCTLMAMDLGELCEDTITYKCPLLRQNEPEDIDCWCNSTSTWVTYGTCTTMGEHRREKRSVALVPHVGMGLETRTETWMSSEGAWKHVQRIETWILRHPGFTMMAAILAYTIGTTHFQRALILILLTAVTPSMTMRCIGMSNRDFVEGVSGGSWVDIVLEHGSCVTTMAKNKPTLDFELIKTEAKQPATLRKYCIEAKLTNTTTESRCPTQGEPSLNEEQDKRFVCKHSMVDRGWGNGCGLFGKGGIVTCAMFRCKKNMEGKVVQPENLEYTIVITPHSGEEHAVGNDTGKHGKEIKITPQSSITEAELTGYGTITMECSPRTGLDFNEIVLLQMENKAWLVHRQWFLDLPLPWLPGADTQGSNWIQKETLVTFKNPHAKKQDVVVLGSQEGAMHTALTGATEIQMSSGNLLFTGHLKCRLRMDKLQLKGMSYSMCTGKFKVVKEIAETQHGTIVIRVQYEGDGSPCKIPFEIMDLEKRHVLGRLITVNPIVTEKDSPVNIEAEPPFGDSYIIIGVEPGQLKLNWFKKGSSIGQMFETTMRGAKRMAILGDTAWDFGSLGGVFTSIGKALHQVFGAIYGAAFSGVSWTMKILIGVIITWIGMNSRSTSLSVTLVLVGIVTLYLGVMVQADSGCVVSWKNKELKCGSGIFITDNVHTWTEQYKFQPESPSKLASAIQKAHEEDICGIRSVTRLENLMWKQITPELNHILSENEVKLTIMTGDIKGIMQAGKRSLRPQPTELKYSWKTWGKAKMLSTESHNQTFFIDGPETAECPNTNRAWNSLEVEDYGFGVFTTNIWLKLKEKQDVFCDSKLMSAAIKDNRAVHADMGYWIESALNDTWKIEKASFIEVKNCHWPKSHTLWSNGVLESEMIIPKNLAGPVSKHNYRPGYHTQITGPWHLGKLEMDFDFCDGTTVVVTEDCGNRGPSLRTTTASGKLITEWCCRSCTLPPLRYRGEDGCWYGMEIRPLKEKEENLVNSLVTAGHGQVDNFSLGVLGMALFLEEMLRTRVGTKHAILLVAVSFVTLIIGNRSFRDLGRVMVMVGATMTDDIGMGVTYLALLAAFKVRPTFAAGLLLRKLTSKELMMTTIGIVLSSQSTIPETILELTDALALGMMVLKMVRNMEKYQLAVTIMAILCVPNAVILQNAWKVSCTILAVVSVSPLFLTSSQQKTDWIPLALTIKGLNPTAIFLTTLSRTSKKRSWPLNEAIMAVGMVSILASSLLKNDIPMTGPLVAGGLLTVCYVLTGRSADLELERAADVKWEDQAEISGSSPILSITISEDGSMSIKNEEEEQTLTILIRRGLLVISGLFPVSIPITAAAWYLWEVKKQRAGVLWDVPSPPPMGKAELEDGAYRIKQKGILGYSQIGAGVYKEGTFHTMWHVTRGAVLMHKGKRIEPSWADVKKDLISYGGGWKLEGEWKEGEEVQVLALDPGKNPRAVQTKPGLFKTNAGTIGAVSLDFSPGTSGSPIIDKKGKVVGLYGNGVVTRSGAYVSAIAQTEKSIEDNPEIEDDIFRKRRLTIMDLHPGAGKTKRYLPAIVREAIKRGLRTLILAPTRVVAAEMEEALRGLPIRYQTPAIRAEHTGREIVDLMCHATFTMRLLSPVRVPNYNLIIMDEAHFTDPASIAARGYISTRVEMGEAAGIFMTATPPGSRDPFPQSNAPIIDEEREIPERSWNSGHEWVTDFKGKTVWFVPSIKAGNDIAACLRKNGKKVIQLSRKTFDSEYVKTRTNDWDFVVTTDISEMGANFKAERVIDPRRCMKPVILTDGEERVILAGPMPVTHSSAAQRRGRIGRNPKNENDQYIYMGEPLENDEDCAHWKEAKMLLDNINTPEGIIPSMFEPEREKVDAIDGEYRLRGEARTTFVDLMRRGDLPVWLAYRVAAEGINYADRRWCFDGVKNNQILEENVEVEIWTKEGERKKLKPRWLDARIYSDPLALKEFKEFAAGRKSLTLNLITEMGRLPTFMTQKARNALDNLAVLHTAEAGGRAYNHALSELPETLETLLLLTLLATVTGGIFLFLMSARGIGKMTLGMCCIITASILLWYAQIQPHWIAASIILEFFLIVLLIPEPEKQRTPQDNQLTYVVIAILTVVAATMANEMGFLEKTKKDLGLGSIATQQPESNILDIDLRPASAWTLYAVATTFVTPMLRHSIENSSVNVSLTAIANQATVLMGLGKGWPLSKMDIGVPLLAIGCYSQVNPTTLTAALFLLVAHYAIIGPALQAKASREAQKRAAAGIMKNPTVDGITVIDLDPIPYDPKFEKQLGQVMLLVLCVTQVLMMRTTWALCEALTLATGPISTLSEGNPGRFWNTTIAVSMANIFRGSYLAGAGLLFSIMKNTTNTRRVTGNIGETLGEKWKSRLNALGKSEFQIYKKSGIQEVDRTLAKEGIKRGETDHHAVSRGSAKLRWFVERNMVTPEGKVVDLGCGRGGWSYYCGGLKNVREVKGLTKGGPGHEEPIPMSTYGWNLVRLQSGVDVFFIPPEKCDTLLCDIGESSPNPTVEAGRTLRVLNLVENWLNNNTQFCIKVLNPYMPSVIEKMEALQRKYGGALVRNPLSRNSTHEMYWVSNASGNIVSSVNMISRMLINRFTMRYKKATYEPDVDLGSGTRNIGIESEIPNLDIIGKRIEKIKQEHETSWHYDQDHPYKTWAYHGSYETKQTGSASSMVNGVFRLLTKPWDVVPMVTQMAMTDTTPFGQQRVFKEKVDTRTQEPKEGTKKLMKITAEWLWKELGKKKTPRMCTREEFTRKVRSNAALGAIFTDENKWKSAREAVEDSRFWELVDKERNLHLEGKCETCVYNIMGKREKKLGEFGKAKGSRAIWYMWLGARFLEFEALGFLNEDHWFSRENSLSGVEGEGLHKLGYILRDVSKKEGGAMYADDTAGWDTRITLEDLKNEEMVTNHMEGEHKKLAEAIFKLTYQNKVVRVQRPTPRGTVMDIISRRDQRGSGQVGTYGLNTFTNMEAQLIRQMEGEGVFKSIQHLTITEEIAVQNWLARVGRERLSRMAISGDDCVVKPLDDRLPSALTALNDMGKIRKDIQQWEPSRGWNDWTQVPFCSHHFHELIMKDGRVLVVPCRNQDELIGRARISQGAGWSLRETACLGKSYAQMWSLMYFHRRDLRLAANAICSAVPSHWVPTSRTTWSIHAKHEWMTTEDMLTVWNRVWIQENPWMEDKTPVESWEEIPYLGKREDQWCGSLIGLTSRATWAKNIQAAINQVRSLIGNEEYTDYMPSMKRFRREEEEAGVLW

| SMILES | inhibition | inhibition [1] |
| --- | --- | --- |
| C=CCOc1ccc(/C=N/NC(=O)C(C)Sc2ccccn2)cc1OC (configuration not stated) | -7.22% (inactive) | – |
| Cc1ccc(S(=O)(=O)N(C)C)cc1NC(=O)COC(=O)C1(c2ccccc2)CC1 | -4.44% (inactive) | – |
| O=[N+]([O-])c1cccc(S(=O)(=O)Nc2ccc(S(=O)(=O)Nc3nccs3)cc2)c1 | -3.24% (inactive) | – |
| O=[N+]([O-])c1ccccc1S(=O)(=O)Nc1ccc(S(=O)(=O)Nc2nccs2)cc1 | 3.56% (inactive) | – |
| C/C(=N\NC(=O)c1cc(C)nc2ccccc12)c1ccccn1 | -2.29% (inactive) | – |
| CC(=O)NC1=NN(C(C)=O)C(c2ccc(C(C)C)cc2)S1 (configuration not stated) | 0.65% (inactive) | – |
| O=C(O)CSc1cc(C(=O)c2ccccc2O)cn2c(=O)c3c(-c4ccccc4)csc3nc12 | 36.4% (inactive) | – |
| COc1ccc(O)c(C(=O)c2cc(SCC(=O)O)c3nc4sc5c(c4c(=O)n3c2)CCCC5)c1 | 69.1% (inactive) | – |
| CCc1cc(C(=O)N(Cc2ccccc2)c2c(N)n(CCOC)c(=O)[nH]c2=O)sc1C | -5.81% (inactive) | – |
| CC(/C=C1\SC(=S)N(NC(=O)c2ccc(O)cc2)C1=O)=C\c1ccccc1 | 2.55% (inactive) | – |
| CC(/C=C1\SC(=S)N(NC(=O)c2ccccc2C)C1=O)=C\c1ccccc1 | 2.21% (inactive) | – |
| CC(/C=C1\SC(=S)N(NC(=O)c2cccc(O)c2)C1=O)=C\c1ccccc1 | -2.56% (inactive) | – |
| CC(/C=C1\SC(=S)N(NC(=O)c2ccc(C)cc2)C1=O)=C\c1ccccc1 | -6.45% (inactive) | – |
| COc1ccc([C@H]2/C=C\CN(S(=O)(=O)c3ccc(C)cc3)[C@@H](C)C(=O)N2Cc2ccc(F)cc2)cc1 | -6.14% (inactive) | – |
| CC1CCCCN1CCCNC(=O)CN1C(=O)CSc2ccc(S(=O)(=O)N3CCOCC3)cc21 (configuration not stated) | 0.89% (inactive) | – |
| Cc1ccnc(SCC(=O)N2CCC(C(N)=O)CC2)n1 | 5.18% (inactive) | – |
| O=C1CSCC(=O)N1Cc1ccc(Cl)c(Cl)c1 | 1.96% (inactive) | – |
| CCC(Oc1ccccc1)C(=O)NCCOC (configuration not stated) | -3.68% (inactive) | – |
| CCOC(=O)c1c(/N=C/c2cccc([N+](=O)[O-])c2O)sc2c1CCC2 | 25.2% (inactive) | – |
| CCOC(=O)c1c(/N=C/c2cc(OC)cc([N+](=O)[O-])c2O)sc(C)c1C | -0.36% (inactive) | – |
| O=C(CCC(=O)c1ccc(F)cc1)Nc1cc(Cl)cc(Cl)c1 | -2.06% (inactive) | – |
| CCOC(=O)c1ccc(CC(=O)c2ccc(O)cc2O)o1 | -4.07% (inactive) | – |
| CCCc1cc(C(=O)Cc2ccc(C(=O)OCC)o2)c(O)cc1O | -23.9% (inactive) | – |

| SMILES | inhibition | inhibition [1] |
| --- | --- | --- |
| O=C(O)c1ccc(N/N=C/c2cn(Cc3ccc(F)cc3)c3ccccc23)cc1 | 9.41% (inactive) | – |
| Nc1ccc(C(=O)N/N=C/c2cn(Cc3ccccc3F)c3ccccc23)cc1 | -1.3% (inactive) | – |
| COc1ccc(OCC(O)CN2CCOCC2)cc1 (configuration not stated) | 7.33% (inactive) | – |
| Cc1ccc[n+](-c2[nH]c(=O)sc2/C=N/N=C(\[O-])c2cccnc2)c1 | 7.25% (inactive) | – |
| Cc1ccc(NS(=O)(=O)c2ccc(NS(=O)(=O)c3cccs3)cc2)cc1 | -2.07% (inactive) | – |
| Cc1ccc(NS(=O)(=O)c2cccs2)nc1 | -0.32% (inactive) | – |
| O=C(C[n+]1ccn(CCCNP2(=O)C=C(c3ccccc3)OC(c3ccccc3)=C2)c1)c1cccs1 | 6.89% (inactive) | – |
| Cc1cccc(COCC(Cc2ccccc2)N2CCN(C(=O)c3cccc(C)c3)CCC2=O)c1 (configuration not stated) | -1.6% (inactive) | – |
| COc1ccc(-c2noc(CCC(=O)N3CCN(c4ccccc4C)CC3)n2)cc1 | -3.97% (inactive) | -0.01% |
| COc1cccc2c1-c1c(O)cccc1C2=O | 9.88% (inactive) | 6.38% |
| O=C(O)c1cc(O)c2c(c1)C(=O)c1cccc(O)c1C2=O | 5.97% (inactive) | – |
| Nc1ncn(C(=S)Nc2ccccc2)n1 | 5.4% (inactive) | – |
| COc1cc(OC)cc(-c2nnc(Nc3nc4c(F)cccc4s3)o2)c1 | 0% (inactive) | – |
| COc1cccc(-c2nnc(Nc3nc4c(F)cccc4s3)o2)c1 | 3.39% (inactive) | – |
| Cc1nc2cc(N3CCOCC3)c(NC(=O)C3CC3)cc2c(=O)n1Cc1ccccc1 | 0% (inactive) | – |
| O=S1(=O)N=C(SCCO)c2ccccc21 | 1.39% (inactive) | – |
| O=C(CSC1=NS(=O)(=O)c2ccccc21)Nc1ccccc1 | 25.7% (inactive) | – |
| COc1cccc(CNS(=O)(=O)c2cc3c4c(c2)CCN4C(=O)CC3)c1 | -2.16% (inactive) | – |
| CNC(=S)Nc1cc(C)ccc1OC(F)F | -3.09% (inactive) | – |
| CCOC(=O)c1c(NC(=O)C2C3CCC(O3)C2C(=O)O)sc(C)c1-c1ccc(C)cc1 (configuration not stated) | 16.7% (inactive) | – |
| CCOC(=O)c1c(NC(=O)C2C3CCC(O3)C2C(=O)O)sc2c1CCCC2 (configuration not stated) | -0.74% (inactive) | – |
| CCOC(=O)c1c(-c2cccc3ccccc23)csc1NC(=O)C1C2CCC(O2)C1C(=O)O (configuration not stated) | 2.56% (inactive) | – |
